We go through 9 compounds from PubChem BioAssay.

Active and inactive are the calls of the source. Unless noted, no rule for the calls is given here.

Assay [1] in a line: compound effects on lung adenocarcinoma cell viability – A549, calcein-AM fluorescence, 48 h, basal, profiling panel (AID 1162). Also: test concentration not given here. As to conditions: higher = more signal.
A short description of assay [2]: compound effects on differentiated 3T3-L1 adipocyte viability – cell-based, 3T3-L1 adipocytes, calcein-AM fluorescence, 48 h, basal, profiling panel (AID 1163). Also: test concentration not given here. As to conditions: 3T3-L1 adipocytes viability, higher = more signal.
The nature of assay [3]: compound effects on hepatocellular carcinoma cell viability – HepG2, calcein-AM fluorescence, 48 h, basal, profiling panel (AID 1164). Also: test concentration not given here. To be noted: higher = more signal.
A short description of assay [4]: compound effects on multiple myeloma cell viability – MM1S, calcein-AM fluorescence, 48 h, basal, profiling panel (AID 1165). Also: test concentration not given here. As to conditions: higher = more signal.
Assay [5] in a line: calcein-AM signal in unstimulated myeloma cells – cell-based, calcein-AM fluorescence, 48 h, PK04 Diversity Set, profiling panel (AID 1166).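 Also: cells grown under basal conditions without added stimulus; test concentration not given here.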 To be noted: RPMI8226 myeloma viability, higher = more signal.
A short description of assay [6]: JC-1 mitochondrial signal, unstimulated HepG2 cells – cell-based, JC-1 fluorescence, 24 h, 100 nL compound, profiling panel (AID 1167). Also: test concentration not given here. To be noted: HepG2 mitochondrial potential, higher = more signal.
The nature of assay [7]: JC-1 mitochondrial signal, unstimulated adipocytes – cell-based, JC-1 fluorescence, 3T3-L1 adipocytes, 24 h, 100 nL compound, profiling panel (AID 1168). Also: test concentration not given here. As to conditions: JC-1 mitochondrial fluorescence, higher = more signal, called active from +8 up or from −8 down.
The nature of assay [8]: JC-1 mitochondrial signal, unstimulated myeloma cells – cell-based, JC-1 fluorescence, RPMI8226, 24 h, 100 nL compound, profiling panel (AID 1169). Also: test concentration not given here. As to conditions: JC-1 mitochondrial potential fluorescence, higher = more signal.
Assay [9] can be described thus: JC-1 mitochondrial signal, unstimulated MM1S myeloma – cell-based, JC-1 fluorescence, 24 h, 100 nL compound, profiling panel (AID 1170). Also: test concentration not given here. To be noted: MM1S mitochondrial potential, higher = more signal.
The nature of assay [10]: resazurin metabolic signal in A549 cells – cell-based, resazurin fluorescence, 24 h, PK04 Diversity Set, profiling panel (AID 1171). Also: test concentration not given here. To be noted: A549 viability, higher = more signal, called active from +8 up or from −8 down. (Resazurin is reduced to fluorescent resorufin, in cell work by metabolically active cells.)
Assay [11] in a line: resazurin metabolic signal in HepG2 cells – cell-based, resazurin fluorescence, 24 h, PK04 Diversity Set, profiling panel (AID 1172). Also: test concentration not given here. To be noted: HepG2 viability, higher = more signal.
A short description of assay [12]: budding yeast growth changes without added modifier – OD600, strain BY4716, 24 h, basal condition, primary screen (AID 1173). As to conditions: S. cerevisiae BY4716 growth, OD600, 24 h; higher = more signal, called active from +8 up or from −8 down.
Assay [13] is described as follows: viability profiling in MM1S myeloma cells – cell-based, resazurin fluorescence, basal, 24 h, PK04 Diversity Set, profiling panel (AID 1174). Also: test concentration not given here. As to conditions: higher = more signal, called active from +8 up or from −8 down.
Assay [14] has as its target Dihydroorotate dehydrogenase (quinone), mitochondrial (Plasmodium falciparum (isolate 3D7)) (UniProt Q08210). The experiment in a line: inhibition of P. falciparum DHODH – biochemical, C-terminal His tag, absorbance 600 nm, primary screen (AID 1175).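 Also: recombinant parasite enzyme with a five histidine tag at its C terminus; test concentration not given here.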 As to conditions: PfDHODH enzyme, DCIP absorbance 600 nm; higher = more signal, called active from +8 up or from −8 down.

Assay [15] is described as follows: inhibition of PAO1 biofilm formation – strain PAO1, LB-PBS medium, absorbance 600 nm, primary screen (AID 1176). Also: test concentration not given here. To be noted: P. aeruginosa PAO1 growth/biofilm, A600, 12 h; higher = more signal.
The nature of assay [16]: growth modulation of vineyard yeast isolate – strain RM11-1a, OD600, basal, 24 h, primary screen (AID 1177).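 Also: cultures grown under basal conditions with no added stressor; test concentration not given here.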 To be noted: S. cerevisiae RM11-1a growth, OD600, 24 h; higher = more signal, called active from +8 up or from −8 down.
The nature of assay [17]: growth of efflux-deficient E. coli DRC39 – strain DRC39, OD650, 24 h, E. coli filamentation inducers, primary screen (AID 1178).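 Also: growth measured as culture turbidity by optical density at 650 nm; test concentration not given here.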 As to conditions: E. coli DRC39 acrAB, higher = more signal, called active from +8 up or from −8 down.
Assay [18] in a line: growth of efflux-deficient E. coli DRC39 – strain DRC39, OD650, 48 h, E. coli filamentation inducers, primary screen (AID 1179).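 Also: screen aims at cell division blockers that make cells filament.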 To be noted: E. coli DRC39 delta-acrAB growth, higher = more signal, called active from +8 up or from −8 down.
Assay [19] in a line: viability profiling in RPMI8226 myeloma cells – cell-based, resazurin fluorescence, basal, 24 h, PK04 Diversity Set, profiling panel (AID 1180).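 Also: RPMI8826 multiple myeloma cell line at 5000 cells per well; test concentration not given here.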 As to conditions: higher = more signal.
Assay [20] has as its target E3 ubiquitin-protein ligase XIAP (Homo sapiens) (UniProt P98170). As to the kind of experiment: small molecules binding XIAP protein – biophysical, small-molecule microarray, fluorescence 635 nm, primary screen (AID 1181).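 Also: score merges 667 nm emission and signal to noise over triplicate slides.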 As to conditions: higher = more signal.

Chain of Dihydroorotate dehydrogenase (quinone), mitochondrial (Plasmodium falciparum (isolate 3D7)) (Q08210 whole entry, looked up): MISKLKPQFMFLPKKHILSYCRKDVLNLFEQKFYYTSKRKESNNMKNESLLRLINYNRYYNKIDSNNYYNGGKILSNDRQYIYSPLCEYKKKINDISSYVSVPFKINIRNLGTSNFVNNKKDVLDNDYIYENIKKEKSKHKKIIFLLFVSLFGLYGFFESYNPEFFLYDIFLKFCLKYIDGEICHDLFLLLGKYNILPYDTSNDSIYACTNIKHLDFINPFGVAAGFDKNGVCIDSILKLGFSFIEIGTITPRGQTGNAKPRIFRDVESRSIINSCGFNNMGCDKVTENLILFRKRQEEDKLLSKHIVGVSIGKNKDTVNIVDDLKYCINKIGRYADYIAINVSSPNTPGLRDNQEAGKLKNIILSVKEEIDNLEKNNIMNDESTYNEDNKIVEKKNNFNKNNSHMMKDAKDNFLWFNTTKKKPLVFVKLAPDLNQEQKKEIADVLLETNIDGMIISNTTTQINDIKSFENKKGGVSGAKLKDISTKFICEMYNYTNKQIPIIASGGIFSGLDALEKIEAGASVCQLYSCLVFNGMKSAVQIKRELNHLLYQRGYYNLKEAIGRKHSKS
Chain of E3 ubiquitin-protein ligase XIAP (Homo sapiens) (P98170 whole entry, looked up): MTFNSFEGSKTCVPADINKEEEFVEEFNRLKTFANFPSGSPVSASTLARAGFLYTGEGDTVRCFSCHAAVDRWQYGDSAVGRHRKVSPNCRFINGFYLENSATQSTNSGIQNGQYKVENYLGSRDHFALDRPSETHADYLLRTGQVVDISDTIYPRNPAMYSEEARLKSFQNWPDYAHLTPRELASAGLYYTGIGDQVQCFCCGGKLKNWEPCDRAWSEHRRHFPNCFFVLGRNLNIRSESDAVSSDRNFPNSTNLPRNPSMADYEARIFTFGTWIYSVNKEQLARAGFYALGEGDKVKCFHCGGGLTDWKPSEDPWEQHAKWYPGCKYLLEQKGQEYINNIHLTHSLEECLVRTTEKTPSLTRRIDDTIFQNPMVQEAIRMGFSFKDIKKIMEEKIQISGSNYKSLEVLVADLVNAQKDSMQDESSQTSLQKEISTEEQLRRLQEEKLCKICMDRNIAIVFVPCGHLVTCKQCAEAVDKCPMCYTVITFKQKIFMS

As to `CC(C)N1C(=O)C[C@@](C(=O)NCCCN(C)C)(c2ccc([N+](=O)[O-])cc2)[C@H]1c1ccc(CO)cc1`, the z-score is 0.173 in [1]; 0.165 in [2]; -0.093 in assay [3]; -0.367 in assay [4]; 0.768 in [5]; -0.459 in assay [6]. Besides, the z-score in assay [7] is -1.18 (inactive); in assay [8] it was 0.701; in assay [9], 0.169; in assay [10], -0.28 (inactive); in assay [11], 0.0314; in assay [12], -0.67 (inactive). The z-score in [13] was -1.21 (inactive); in [15], 0.745 (inactive); in [16], -0.379 (inactive); in [17] it was -0.328 (inactive); in [18], -1.02 (inactive); in assay [19], -0.198. For the same compound, the composite z-score in assay [14] is 0.352 (inactive); in assay [20], -0.267.

For `COc1ccc([Si](C)(C)[C@@H]2[C@@H](CC(=O)N3Cc4ccccc4C[C@H]3CO)O[C@]3(C(=O)N(C)c4ccccc43)[C@H]2C)cc1`, the z-score in assay [1] is -2.16; in assay [2], 0.0677; in assay [3], -4.12; in assay [4], -2.66; in [5], -4.4; in [6] it was -0.682. Moreover, the z-score is 1.08 (inactive) in assay [7]; -1.14 in assay [8]; -2.28 in assay [9]; -1.42 (inactive) in assay [10]; -1.35 in assay [11]; -2.33 (inactive) in assay [12]. Moreover, the z-score was -2.97 (inactive) in assay [13]; 1.81 (inactive) in assay [15]; 1.87 (inactive) in assay [16]; 1.21 (inactive) in assay [17]; 0.403 (inactive) in assay [18]; -4.65 in [19]. Besides, the values for the composite z-score in assay [14] and in [20] were 0.0586 (inactive) and -0.0095, respectively.

As for `C=CCN1C(=O)[C@@]2(O[C@@H](CCn3cc([C@H](O)c4ccccc4)nn3)[C@H]([Si](C)(C)c3ccc(OC)cc3)[C@H]2C)c2cc(N3CCC3=O)ccc21`, the z-score in assay [1] was 0.36; in assay [2], 0.977; in assay [3], 0.0404; in assay [4] it was -1.12; in assay [5], -2.81; in [6], 2.18. Besides, the z-score in [7] is 0.385 (inactive); in assay [8] it was -1.01; in [9], 0.219; in assay [10] it was -1.35 (inactive); in assay [11] it was -0.721; in assay [12], 0.869 (inactive). For the same compound, the z-score in assay [13] is -1.14 (inactive); in [15], 1.25 (inactive); in [16] it was 2.39 (inactive); in [17] it was 0.397 (inactive); in assay [18], 0.477 (inactive); in assay [19] it was -1.09. The figures for the composite z-score in [14] and in assay [20] were 0.936 (inactive) and -0.153, respectively.

As for `COCCCNC(=O)[C@@]1(Cc2ccccc2N=[N+]=[N-])COC(c2ccc(OCCCO)cc2)=N1`, the z-score in [1] is 0.552; in assay [2], -0.707; in assay [3] it was 0.815; in assay [4], -0.919; in assay [5], -0.0778; in [6], 0.796. Besides, the z-score in assay [7] is 0.156 (inactive); in [8], -0.408; in [9], -1.21; in assay [10], 0.992 (inactive); in assay [11], 0.677; in assay [12] it was -1.68 (inactive). Moreover, the z-score is -0.583 (inactive) in assay [13]; -0.76 (inactive) in assay [15]; 0.483 (inactive) in assay [16]; 0.349 (inactive) in assay [17]; 0.746 (inactive) in [18]; 0.895 in assay [19]. The figures for the composite z-score in [14] and in [20] were 0.962 (inactive) and 0.0049, respectively.

Take `C=CC1c2cc(O)c(OC)cc2CCN1Cc1cc2c(cc1Br)OCO2` (stereo not given): the z-score in assay [1] was -3.63; in assay [2] it was 1.28; in assay [3], -4.07; in assay [4] it was -3.17; in assay [5], -4.57; in assay [6] it was -2.98. Also, the z-score in [7] was -0.196 (inactive); in [8], -0.743; in [9] it was -0.348; in assay [10] it was -1.67 (inactive); in assay [11], -1.95; in assay [12], -12.5 (active). Further, the z-score in assay [13] was -2.21 (inactive); in assay [15], -0.0065 (inactive); in [16], -2.09 (inactive); in assay [17], -0.929 (inactive); in [18], -1.69 (inactive); in assay [19], -2.82. Further, the results for the composite z-score in [14] and in [20] were -7.6 (inactive) and -0.0525, respectively.

On to `CCOC(=O)C[C@H]1[C@H](OC(=O)c2cc3ccccc3oc2=O)[C@@H](NC(=O)c2ccc(-c3ccccc3)cc2)c2cc(OCCCO)ccc2N1C(=O)c1ccccc1`, for which the z-score in [1] was 0.182; in assay [2], 1.82; in [3] it was 0.404; in [4], 0.172; in assay [5], -0.841; in assay [6], 1.27. Also, the z-score in [7] is -0.445 (inactive); in [8], -0.337; in [9] it was -0.595; in assay [10], -1.1 (inactive); in assay [11] it was -0.638; in [12], -1.79 (inactive). Moreover, the z-score was -0.005 (inactive) in assay [13]; -0.329 (inactive) in assay [15]; -0.272 (inactive) in [16]; -0.466 (inactive) in [17]; -0.878 (inactive) in [18]; -0.24 in assay [19]. The composite z-score was -2.74 (inactive) in [14] and 0.164 in assay [20].

Consider `CC(CO)N1C(=O)[C@@H]2[C@H]3C(=O)OCC=C[C@H]3OC23C=CCN(CCN2CCOCC2)C(=O)[C@@H]13` (stereo not given in full), for which the z-score in [1] is -0.313; in assay [2], 0.344; in assay [3], -0.0457; in [4], 0.646; in assay [5] it was -0.0704; in [6] it was -0.382. The z-score in assay [7] was 0.126 (inactive); in assay [8], 0.0907; in [9] it was 0.12; in assay [10] it was -0.147 (inactive); in [11], 0.0843; in assay [12], 0.0245 (inactive). The z-score in assay [13] was -0.622 (inactive); in assay [15] it was -0.649 (inactive); in [16] it was -0.169 (inactive); in assay [17], -0.55 (inactive); in [18], -0.733 (inactive); in assay [19], -0.266. The composite z-score in assay [14] was -0.0564 (inactive); in [20], -0.0046.

With `[N-]=[N+]=NCc1ccccc1[C@H]1OC(c2ccc(OCCCO)cc2)=N[C@@]1(CCS(=O)(=O)c1ccccc1)C(=O)N1CCCCC1`, the z-score was 0.481 in [1]; 1.03 in [2]; -0.0898 in assay [3]; -0.133 in assay [4]; -0.946 in assay [5]; -0.0617 in assay [6]. Further, the z-score in assay [7] is 1.04 (inactive); in [8], -1.11; in assay [9], -1.11; in [10], -0.743 (inactive); in assay [11], -0.0145; in [12], 0.285 (inactive). In addition, the z-score in assay [13] is -1.55 (inactive); in [15], 0.659 (inactive); in [16], 1.77 (inactive); in [17] it was -0.132 (inactive); in assay [18] it was -0.846 (inactive); in assay [19] it was -0.661. The composite z-score in assay [14] is 0.716 (inactive); in assay [20], 0.0593.

In the case of `C=CCC(OC(C)=O)[C@@H]1[C@@H](N(Cc2cccc3ccccc23)C(=O)c2cccc3ccccc23)c2cc(OCCCO)ccc2N1C(=O)c1ccc(-c2ccccc2)cc1` (stereo not given in full), the z-score in assay [1] was -0.545; in [2], 0.511; in [3], 0.571; in [4], 0.425; in assay [5], 0.0712; in assay [6], 1.61. In addition, the z-score in assay [7] is -0.632 (inactive); in assay [8], 0.72; in assay [9], -0.177; in [10] it was -0.227 (inactive); in assay [11] it was -0.333; in assay [12], 0.134 (inactive). The z-score in assay [13] is -1 (inactive); in assay [15], -0.309 (inactive); in assay [16], -0.56 (inactive); in [17] it was 0.161 (inactive); in assay [18] it was -0.123 (inactive); in assay [19], -0.569. For the same compound, the results for the composite z-score in assay [14] and in [20] were 0.136 (inactive) and -0.232, respectively.
